A short description of assay [1]: Cell Viability - HepG2 (AID 433; calls by dose curve;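 note: potency is the fitted concentration of half-maximal effect; cells exposed to compound for 40 hours; potency for ATP loss meaning cytotoxicity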). As to conditions: qHTS. The method, boiled down: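 Read-out is luciferase-based quantitation of cellular ATP as a measure of viable HepG2 cells after 40 h treatment at 37 °C. Signal decrease is scaled between DMSO-only and 100 uM tamoxifen controls, with AC50 fitted by the Hill equation.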
Assay [2] is described as follows: Cell Viability - HUV-EC-C (AID 542).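 Note: cells exposed to compound for 40 hours; % is set by controls: 0 for no effect and ±100 for the full control effect; nearly all actives have a fitted effect of over 35% in size.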 As to conditions: HUV-EC-C endothelial cell viability, qHTS; series mostly up to 92.2 µM. Put shortly:
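qHTS cytotoxicity: HUV-EC-C, 1000 cells/well, 5 hr settle, compound 40 hr 37 °C, CellTiter-Glo, luminescence. AC50 via Hill equation.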
Background: Quantitative high-throughput screening tests each substance at several concentrations.

Assay [3] in a line: Cell Viability - Mesenchymal (AID 546).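 Note: cells exposed to compound for 40 hours before reading; 0% = DMSO only and -100% = 100 µM tamoxifen.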 The settings on record: mesenchymal cells viability, qHTS; series mostly up to 91.7 µM. The method, boiled down:
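Normal human renal glomerulus-derived kidney mesenchymal cells, 1000 per well in complete medium, were treated with compounds for 40 hr at 37 °C. Viability was read as intracellular ATP by CellTiter-Glo luminescence; AC50 values came from Hill-equation fits of qHTS concentration-response data.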

Assay [4] in a line: Cellular Toxicity (caspase-3) MRC-5 (AID 659). The settings on record: MRC-5 cells, luminescence, normalized: DMSO 0%, 10 µM staurosporine 100%; series mostly up to 91.7 µM. The method, boiled down:
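Luminescence from caspase-cleaved aminoluciferin substrate (Caspase-Glo 3/7, 1 hr RT) reports caspase 3/7 activity in MRC-5 lung fibroblasts after 16 hr compound exposure. Normalized to DMSO basal and 10 uM staurosporine as 100%; AC50 from Hill fits.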

Assay [5] can be described thus: Cellular Toxicity (caspase-3) SK-N-SH (AID 661). As to conditions: SK-N-SH caspase-3 activation, qHTS; series mostly up to 91.7 µM. The method, boiled down: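 Human neuroblastoma SK-N-SH, 1500 cells/well, 5 hr pre-incubation, then compound 16 hr, 37 °C. Caspase-Glo 3/7 reagent, 1 hr RT, luminescence. Norm. to DMSO/10 uM staurosporine; Hill-fit AC50.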
The nature of assay [6]: Cellular Toxicity (caspase-3) NIH 3T3 (AID 666).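 Note: caspase signal read after 16 h compound exposure; 0% = DMSO basal and 100% = 100 µM tamoxifen stimulation.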 The settings on record: NIH 3T3 caspase-3 activation, apoptosis/toxicity; series mostly up to 92.2 µM. Put shortly:
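Luminescence from aminoluciferin released by caspase-3/7 cleavage of a peptide substrate served as read-out. Mouse fibroblast NIH 3T3 cells were exposed to compounds over a concentration range for 16 hours, and AC50 values came from standard Hill modelling.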

Assay [7] in a line: Cell Viability - LYMP2-004 (AID 966). Note: nearly all actives have a fitted effect of over 65% in size. Note: potency is the fitted concentration of half-maximal effect. As to conditions: LYMP2-004 lymphoblastoid cell viability, qHTS; series mostly up to 92.2 µM. Put shortly: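 Cells seeded 2500/well, rested 5 hr at 37 C, dosed across a concentration series, incubated 24 hr at 37 C, then CellTiter-Glo added for 30 min at room temperature and luminescence read. Hill fitting gave AC50.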
Assay [8] in a line: Cell Viability - LYMP2-017 (AID 972).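 Note: cells exposed to compound for 24 hours at 37 °C; nearly all actives have a fitted effect of over 55% in size.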 Note: potency is the fitted concentration of half-maximal effect. The settings on record: LYMP2-017 lymphoblastoid cell viability; series mostly up to 92.2 µM. Put shortly: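 2500 cells/well, 5 h 37 C; cpd 24 h 37 C in complete medium; CellTiter-Glo, 30 min RT; luminescence (ATP). AC50 via Hill fit, qHTS.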
Assay [9] can be described thus: Cell Viability - LYMP2-021 (AID 974).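 Note: compound exposure lasts 24 hours at 37 °C; nearly all actives have a fitted effect of over 55% in size.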 Note: potency is the fitted concentration of half-maximal effect. The settings on record: LYMP2-021 lymphoblastoid cells viability; series mostly up to 92.2 µM. Put shortly:
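Plate 2500 lymphoblastoid cells per well and incubate 5 hr at 37 C. Add compounds over a concentration range and incubate 24 hr at 37 C. Add CellTiter-Glo, wait 30 min at room temperature, read luminescence.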

The nature of assay [10]: Cell Viability - LYMP2-023 (AID 975).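 Note: cellular ATP measured by luciferase luminescence as viability proxy; cells exposed to compound for 24 hours at 37 °C; plate controls were DMSO only for no effect and 92 µM tetraoctylammonium bromide control for full effect; nearly all actives have a fitted effect of over 55% in size.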 The settings on record: LYMP2-023 lymphoblastoid cell viability; series mostly up to 92.2 µM. The method, boiled down: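 2500 cells/well, 5 hr 37 C; cpd 24 hr 37 C; CellTiter-Glo, 30 min RT; luminescence. qHTS conc-response, Hill fit -> AC50. Pos ctrl tetraoctylammonium bromide.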
Assay [11] in a line: Cell Viability - LYMP2-007 (AID 979).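 Note: cells exposed to compound for 24 h before reading; nearly all actives have a fitted effect of over 60% in size.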 Note: potency is the fitted concentration of half-maximal effect. The settings on record: LYMP2-007 lymphoblastoid cell viability; series mostly up to 92.2 µM. The method, boiled down:
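Luminescent ATP signal (CellTiter-Glo) serves as the viability read-out after 24 hr compound treatment of lymphoblastoid cells in complete medium at 37 C. Concentration-response data were fitted to the Hill equation to give AC50 values.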

Assay [12] is described as follows: Cell Viability - LYMP2-014 (AID 983). Note: nearly all actives have a fitted effect of over 50% in size. Note: potency is the fitted concentration of half-maximal effect. The settings on record: LYMP2-014 lymphoblastoid cells, viability qHTS; series mostly up to 92.2 µM. Put shortly:
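Luminescent ATP signal (CellTiter-Glo, 30 min at room temperature) serves as the viability read-out after 24 hr compound exposure at 37 C. Cells were seeded at 2500 per well and settled 5 hr beforehand.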

Assay [13] can be described thus: Cell Viability - LYMP2-026 (AID 989). Note: nearly all actives have a fitted effect of over 50% in size. Note: potency is the fitted concentration of half-maximal effect. The settings on record: LYMP2-026 lymphoblastoid cell viability, qHTS; series mostly up to 92.2 µM. Put shortly: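 Luminescent ATP signal (CellTiter-Glo, 30 min room temperature) measures viable lymphoblastoid cells after 24 hr compound treatment at 37 C. Decreased ATP reflects acute toxicity; AC50 values come from Hill-equation modeling.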

Assay [14] deals with Retinoic acid receptor RXR-alpha (Homo sapiens) (UniProt P19793). Description: qHTS assay for small molecule agonists of retinoid X receptor alpha signaling (AID 588544; calls by dose curve;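 note: 0% = DMSO basal wells and 100% = reference agonist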). As to conditions: HEK293T RXRa-UAS-bla, beta-lactamase reporter, 18 h; series mostly up to 76.7 µM.
Retinoic acid receptor RXR-alpha (Homo sapiens), sequence (P19793 whole entry, looked up): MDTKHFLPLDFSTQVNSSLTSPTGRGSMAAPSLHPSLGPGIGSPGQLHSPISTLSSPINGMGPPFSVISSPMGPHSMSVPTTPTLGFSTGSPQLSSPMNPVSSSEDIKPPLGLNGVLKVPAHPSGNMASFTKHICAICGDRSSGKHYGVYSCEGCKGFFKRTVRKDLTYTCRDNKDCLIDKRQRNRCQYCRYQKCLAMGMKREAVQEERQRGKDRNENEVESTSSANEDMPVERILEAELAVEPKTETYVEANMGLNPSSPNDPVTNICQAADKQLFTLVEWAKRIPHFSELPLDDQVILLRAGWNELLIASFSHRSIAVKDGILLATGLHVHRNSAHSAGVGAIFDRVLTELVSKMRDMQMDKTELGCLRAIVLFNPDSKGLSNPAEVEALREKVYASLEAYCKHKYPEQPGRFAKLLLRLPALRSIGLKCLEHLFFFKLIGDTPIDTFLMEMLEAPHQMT
The target in assay [15] is Voltage-gated inwardly rectifying potassium channel KCNH2 (Homo sapiens) (UniProt Q12809). The assay is described as follows: qHTS Assay for Small Molecule Inhibitors of the Human hERG Channel Activity (AID 588834).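 Note: top concentration of the series differs between compounds; % is set by controls: 0 for no effect and ±100 for the full control effect; lower thallium flux fluorescence means stronger hERG block; nearly all actives have a fitted effect of over 50% in size.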 As to conditions: U2OS BacMam hERG, FluxOR thallium flux fluorescence; series mostly up to 92.2 µM. The method, boiled down: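 hERG-BacMam U2OS, 2000 cells/well; 0.7X FluxOR loading 1 hr RT dark; cpd ~10 min 37 °C; stim buffer; FDSS fluorescence 2 min @ 1 s; AC50 Hill fit.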
Voltage-gated inwardly rectifying potassium channel KCNH2 (Homo sapiens), sequence (Q12809 whole entry, looked up): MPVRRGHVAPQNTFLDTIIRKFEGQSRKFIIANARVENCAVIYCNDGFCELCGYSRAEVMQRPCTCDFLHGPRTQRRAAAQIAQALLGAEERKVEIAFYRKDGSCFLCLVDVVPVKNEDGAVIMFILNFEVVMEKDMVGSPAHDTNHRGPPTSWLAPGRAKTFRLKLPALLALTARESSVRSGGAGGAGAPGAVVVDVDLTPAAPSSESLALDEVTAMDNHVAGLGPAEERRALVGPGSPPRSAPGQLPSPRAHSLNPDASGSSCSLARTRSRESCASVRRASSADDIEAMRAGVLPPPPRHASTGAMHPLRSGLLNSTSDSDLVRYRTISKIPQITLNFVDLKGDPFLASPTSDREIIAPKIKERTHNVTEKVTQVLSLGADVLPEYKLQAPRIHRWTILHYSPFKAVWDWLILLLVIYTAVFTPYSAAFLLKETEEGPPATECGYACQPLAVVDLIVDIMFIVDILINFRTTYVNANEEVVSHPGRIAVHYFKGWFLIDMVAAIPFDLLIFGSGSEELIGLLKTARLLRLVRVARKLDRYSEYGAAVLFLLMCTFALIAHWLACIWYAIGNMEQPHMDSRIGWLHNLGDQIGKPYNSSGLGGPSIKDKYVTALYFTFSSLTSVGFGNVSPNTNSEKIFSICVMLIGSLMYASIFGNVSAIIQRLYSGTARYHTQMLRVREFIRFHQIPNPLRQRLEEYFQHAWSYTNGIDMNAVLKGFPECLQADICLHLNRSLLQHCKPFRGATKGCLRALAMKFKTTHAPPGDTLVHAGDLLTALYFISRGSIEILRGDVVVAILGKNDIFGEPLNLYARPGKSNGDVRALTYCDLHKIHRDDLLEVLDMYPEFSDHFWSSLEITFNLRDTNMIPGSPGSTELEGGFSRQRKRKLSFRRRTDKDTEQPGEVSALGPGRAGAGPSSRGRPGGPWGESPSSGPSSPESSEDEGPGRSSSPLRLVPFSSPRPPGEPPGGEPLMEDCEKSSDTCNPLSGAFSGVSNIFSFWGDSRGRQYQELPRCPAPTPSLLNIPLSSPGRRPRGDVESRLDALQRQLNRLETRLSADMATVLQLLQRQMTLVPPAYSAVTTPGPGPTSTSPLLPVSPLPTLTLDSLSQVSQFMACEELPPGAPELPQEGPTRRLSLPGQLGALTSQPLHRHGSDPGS

A short description of assay [16]: qHTS assay for small molecule activators of the p53 signaling pathway (AID 651743; active = well fitted activation curve with a large enough effect in the signal ratio, not every such curve was filed as active; the % refers to the signal ratio; note: % of control where 0% means no effect). As to conditions: HCT-116 p53RE-bla, beta-lactamase FRET ratio, 16 h; activation: active compounds read high. The method, boiled down: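 Cell-based beta-lactamase reporter (p53 response elements, HCT-116 background). After a 5-hour preincubation, cells received compound for 16 hours at 37 C; substrate development ran 2 hours at room temperature.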

Assay [17] in a line: qHTS assay for small molecule disruptors of the mitochondrial membrane potential - 5 hr assay (AID 651755; calls by dose curve; note: % is set by controls: 0 for no effect and ±100 for the full control effect; nearly all actives have a fitted effect of over 40% in size). The settings on record: JC-1-type ratio dye; series mostly up to 92.2 µM. The method, boiled down: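 HepG2 cells, attached overnight at 37C, were exposed to compound or DMSO for 5 hr at 37C, 5% CO2. Mito-MPS dye was then added for 30 min, and fluorescence read at 490/535 nm (monomers) and 540/590 nm (aggregates).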

The nature of assay [18]: qHTS assay for environmental chemicals that activate the Aryl hydrocarbon Receptor (AhR) signaling pathway (AID 651777). Note: % of control where 0% means no effect; nearly all actives have a fitted effect of over 15% in size. The settings on record: 1A2-DRE human hepatoma cells, luciferase, 24 h; activation: active compounds read high. Put shortly: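 AhR activation is scored as a rise in luciferase from a stable DRE–CYP1A2 promoter construct in human hepatoma cells. Treatment lasts 24 hr at 37 C; detection uses One-Glo after 30 min at room temperature.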

A short description of assay [19]: qHTS assay for small molecule agonists of the antioxidant response element (ARE) signaling pathway measured by Nrf2-dependant transcriptional activity (AID 720636; active = well fitted curve in the direction sought with a large enough effect in the repeat runs; an effect the other way counts as inactive or inconclusive; note: % of control where 0% means no effect). The settings on record: ARE-luc HepG2, Nrf2 luciferase reporter, 16 h; series mostly up to 92.4 µM. The method, boiled down: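 First, ARE-luc HepG2 cells attached for 6 hr at 37 C in 1% dialyzed FBS medium. Next, compound or DMSO was added and incubated 16 hr. Finally, ONE-Glo reagent was added and luminescence measured after 30 min.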

The nature of assay [20]: Cell Viability - LYMP2-006 (AID 978).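 Note: cells exposed to compound for 24 hours; nearly all actives have a fitted effect of over 60% in size.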 Note: potency is the fitted concentration of half-maximal effect. As to conditions: LYMP2-006 lymphoblastoid cell viability, qHTS; series mostly up to 92.2 µM. The method, boiled down: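 Cells are seeded at 2500 per well and rested 5 hr at 37 C. Compounds are added across a concentration series for 24 hr at 37 C, after which ATP is quantified by luciferase luminescence.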

“And” between values parts separate entries of the source, which are not always exact repeats. Identical values can stand only once. Unmarked numbers belong to inactive results. Inconclusive results are not listed. The source made the active and inactive calls. Unless noted, calls come from the whole dose curve; as a rule, active = well fitted curve in the direction sought with a large enough effect; inconclusive = small, poorly fitted or top-dose-only effect, or another doubt; inactive = no such curve, though single readings can be large; an effect the other way counts as inactive or inconclusive.

For the compound `CC(C)(Cl)Cl`, the Potency in assay [1] was over 92 µM. The Potency entry in [2], in assay [3], in [5], in assay [6], in assay [7] and in [8] was “inactive” each time. Moreover, the Potency result in assay [9], in assay [10], in assay [11], in [12], in assay [13] and in assay [15] was “inactive” each time. Further, the Potency result in assay [17] and in [19] was “inactive” in each case. The compound was called inactive in assay [4] and in [14]. The figures for the activation in assay [16] and in [18] were -1.59% and 0.894%, respectively.

With `O=C(O)c1cc(Cl)ccc1Cl`, the Potency in [1] is over 92 µM. In addition, the Potency entry in [2], in assay [3], in [6], in assay [7], in [8] and in [9] was “inactive” each time. Also, the Potency result in assay [20], in [13], in assay [15], in assay [17] and in assay [19] was “inactive” throughout. Besides, the compound was called inactive in [4] and in assay [14]. For the same compound, the activation in [16] is -4.12%.

With `CC(C)C#N`, the Potency in assay [1] is over 92 µM. For the same compound, the Potency result in [2], in assay [3], in assay [5], in assay [6], in [8] and in assay [10] was “inactive” in each case. Besides, the Potency result in assay [20], in assay [11], in [12], in assay [13], in assay [15] and in assay [17] was “inactive” in each case. Besides, the Potency result in [19] is “inactive”. In addition, the compound was classed as inactive in [4] and in assay [14]. The activation in [18] is 0.256%.

Regarding `Nc1ccc(Cc2ccc(N)c(Cl)c2)cc1Cl`, the Potency in [1] was over 92 µM. The Potency entry in assay [3], in assay [5], in assay [6], in assay [7], in assay [8] and in assay [9] was “inactive” throughout. The Potency result in assay [10], in assay [20], in assay [11], in assay [12], in assay [13] and in assay [17] was “inactive” each time. The outcome in [4] was inactive. Besides, the activation in assay [16] was -1.58%; in [18] it was 3.75%.

With `O=[N+]([O-])CCO`, in assay [1], the Potency is over 92 µM. The Potency result in assay [2], in assay [3], in assay [5], in assay [6], in [7] and in [9] was “inactive” in each case. The Potency entry in assay [10], in assay [20], in [12], in [13], in assay [15] and in assay [19] was “inactive” each time. Further, the outcome in assay [14] was inactive. The activation in assay [18] was -2.02%.

With `N#C/C=C/C#N`, the Potency result in [5] and in assay [6] was “inactive” each time. Besides, the Potency in [7] was 15.8 µM (active); in [8], 31.6 µM (active); in [9], 39.8 µM (active); in assay [20], 25.1 µM (active); in assay [11], 39.8 µM (active); in assay [12] it was 39.8 µM (active). Moreover, in assay [13], the Potency was 39.8 µM (active). In assay [18], the activation was 5.04%.

Regarding `Nc1ccc([N+](=O)[O-])cc1N`, the Potency in [1] was over 92 µM. Besides, the Potency result in assay [2], in assay [3], in assay [5], in [6], in assay [7] and in assay [8] was “inactive” throughout. For the same compound, the Potency result in [9], in [10], in assay [20], in [11], in [12] and in assay [13] was “inactive” in each case. In addition, the Potency entry in [15] and in [17] was “inactive” in each case. Further, the compound was classed as inactive in [4] and in [14]. Further, the activation in [16] is -2.47%; in assay [18], 1.47% and 1.07%.

In the case of `C=CCBr`, in assay [1], the Potency is over 92 µM. The Potency result in [2], in assay [3], in [6], in assay [7], in assay [8] and in assay [9] was “inactive” in each case. For the same compound, the Potency entry in [10], in assay [20], in assay [11], in [12], in assay [13] and in assay [15] was “inactive” each time. Moreover, the Potency result in assay [17] and in assay [19] was “inactive” in each case. Moreover, in assay [16], the activation was -2.4%.
